We go through eight compounds from PubChem BioAssay (Tox21).

The nature of experiment [1]: Nuclear factor erythroid 2-related factor 2/antioxidant responsive element (Nrf2/ARE) small molecule agonists: luciferase reporter gene qHTS assay in human keratinocytes (AID 1919969). Also: nearly all actives have a fitted effect of over 35% in size. Also: potency is read from the fitted curve at half-maximal effect.
For experiment [2], the target named is Gonadotropin-releasing hormone receptor (Homo sapiens) (UniProt P30968). Briefly: Human gonadotropin-releasing hormone receptor (GnRHR) small molecule agonists, calcium flux assay in GnRHR-HEK293 cells (AID 1920063). Also: nearly all actives have a fitted effect of over 35% in size. The gist of the method: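 Compounds dissolved in DMSO are pin-transferred onto dye-loaded GnRHR-HEK293 cells, which were seeded 18 h before at 37 C/5% CO2. Calcium signal is read as fluorescence intensity at 1 s intervals for 3 min.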
Chain of Gonadotropin-releasing hormone receptor (Homo sapiens) (P30968 whole entry, looked up): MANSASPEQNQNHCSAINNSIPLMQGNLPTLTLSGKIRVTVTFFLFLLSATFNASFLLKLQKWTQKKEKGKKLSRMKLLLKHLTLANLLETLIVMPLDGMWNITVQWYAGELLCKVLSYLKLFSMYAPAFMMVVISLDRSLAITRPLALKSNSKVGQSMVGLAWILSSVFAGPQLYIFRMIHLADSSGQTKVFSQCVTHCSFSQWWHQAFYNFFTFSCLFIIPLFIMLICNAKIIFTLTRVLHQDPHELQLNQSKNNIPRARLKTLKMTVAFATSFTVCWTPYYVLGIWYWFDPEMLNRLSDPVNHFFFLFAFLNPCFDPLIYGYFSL
On the technique in general: A change in cytosolic calcium serves as a functional read-out for many receptors and channels.

The target of experiment [3] is KiSS-1 receptor (Homo sapiens) (UniProt Q969F8). Briefly: Human kisspeptin (KISS1R) small molecule agonists, calcium flux assay in KISS1R-HEK293 cells (AID 1920064; active = well fitted activation curve with a large enough effect in the repeat runs). The procedure, abridged:
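Cell line: HEK293, stable human KISS1R. Dye loading 1 h at 37 C after 18 h culture. Read: kinetic fluorescence, 480/540 nm, 3 min at 1 s intervals.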

Experiment [4] can be described thus: G protein-coupled receptor (GPCR) small molecule agonists, calcium flux assay: HEK293 wild type cell line counter screen (AID 1920065). The gist of the method:
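Tox21 10K compounds, 15 concentrations each in triplicate, pin-transferred in DMSO onto dye-loaded cells; kinetic read at 480/540 nm for 3 min, 1 s intervals.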

Experiment [5] in a line: p53 small molecule agonists, cell-based qHTS assay with human liver microsomes (AID 1963577). The gist of the method: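 p53RE-bla reporter cells were pre-incubated 5 h at 37 C, then treated with compounds plus human liver microsomes (0.5 mg/mL final) and NADPH (0.5 mg/mL final) for 16 h at 37 C. Beta-lactamase activity was read by LiveBLAzer fluorescence after 2 h at room temperature.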
For orientation: qHTS replaces the single test concentration by a dilution series.

The nature of experiment [6]: p53 small molecule agonists, cell-based qHTS assay with rat liver microsomes (AID 1963578). The gist of the method: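 p53RE-bla cells were exposed to compounds together with rat liver microsomes (0.5 mg/mL final) and NADPH (0.5 mg/mL final) for 16 h at 37 C, then read by LiveBLAzer beta-lactamase fluorescence after 2 h at room temperature.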
A short description of experiment [7]: p53 small molecule agonists, cell-based qHTS assay with human liver microsomes: qHTS cell viability counter screen (AID 1963579). Also: nearly all actives have a fitted effect of over 45% in size. The gist of the method: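 p53RE-bla cells (4,000/well) were pre-incubated 5 h at 37 C, then given compounds in DMSO plus human liver microsomes (0.5 mg/mL final) and NADPH (0.5 mg/mL final) for 16 h at 37 C. Viability was read by CellTiter-Glo luminescence.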

Experiment [8] can be described thus: p53 small molecule agonists, cell-based qHTS assay with rat liver microsomes: qHTS cell viability counter screen (AID 1963580). Also: nearly all actives have a fitted effect of over 45% in size. The procedure, abridged: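 Counter screen for cytotoxicity under metabolic activation: rat liver microsomes and NADPH, 0.5 mg/mL final each, added with compounds to p53RE-bla HCT-116 cells; 16 h at 37 C, then ATP luminescence read.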

The nature of experiment [9]: p53 small molecule agonists, cell-based qHTS assay: qHTS cell viability counter screen (AID 1963581). Also: nearly all actives have a fitted effect of over 45% in size. The procedure, abridged: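 ATP content measured by luminescence in HCT-116 p53RE-bla cells treated 16 h at 37 C, same wells as the reporter screen.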
Experiment [10] is described as follows: p53 small molecule agonists, cell-based qHTS assay (AID 1963582; active = well fitted activation curve with a large enough effect in the signal ratio in the repeat runs, not every such curve was filed as active; the % refers to the signal ratio). The procedure, abridged: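 16 h compound exposure (37 C) of p53 response element–bla cells, preceded by 5 h recovery at 37 C/5% CO2; read-out via LiveBLAzer B/G FRET substrate, 2 h RT, fluorescence intensity.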
Experiment [11] addresses 5-hydroxytryptamine receptor 2A (Homo sapiens) (UniProt P28223). The experiment is described as follows: 5-hydroxytryptamine receptor 2A (HTR2A) small molecule antagonists, cell-based qHTS assay (AID 1963586). Also: nearly all actives have a fitted effect of over 45% in size. The gist of the method: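 CHO cells stably expressing human HTR2A were plated for 18 h at 37 C, then loaded with calcium dye for 1 h. Compounds were preincubated 5 min at room temperature before DOI (4 nM solution) was added. Kinetic fluorescence was read for 3 min.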

Experiment [12] has the same target. Briefly: 5-hydroxytryptamine receptor 2A (HTR2A) small molecule agonists, cell-based qHTS assay (AID 1963587). Also: nearly all actives have a fitted effect of over 30% in size. The gist of the method:
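HTR2A-CHO cells, plated 18 h at 37 C/5% CO2, dye-loaded 1 h at 37 C; compounds in DMSO added by pin tool (agonist mode). Intracellular calcium flux read as kinetic fluorescence on FDSS over 2 min at 1 s intervals.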

Experiment [13] has as its target Muscarinic acetylcholine receptor M1 (Homo sapiens) (UniProt P11229). Briefly: Cholinergic receptor muscarinic 1 (CHRM1) small molecule antagonists, cell-based qHTS assay (AID 1963588). Also: nearly all actives have a fitted effect of over 40% in size. Also: potency is read from the fitted curve at half-maximal effect. The procedure, abridged: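 Compounds were tested at 15 concentrations in three independent runs. Dye-loaded CHRM1-CHO cells were exposed 5 min at room temperature before stimulation by acetylcholine added at 50nM. Intracellular calcium was read kinetically on FDSS for 3 min.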

For experiment [14] the target is unchanged. The experiment is described as follows: Cholinergic receptor muscarinic 1 (CHRM1) small molecule agonists, cell-based qHTS assay (AID 1963589). Also: nearly all actives have a fitted effect of over 35% in size. The gist of the method:
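Homogeneous fluorescence calcium flux, agonist mode. Human M1-expressing CHO cells; compound dosed at 15 concentrations, three independent runs; signal sampled every 1 sec.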

Experiment [15] is described as follows: cAMP Responsive Elements (CRE) small molecule agonists, cell-based qHTS assay (AID 1963590). The procedure, abridged:
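HEK 293T cells stably bearing CRE-bla were plated at 2,000 cells per well and rested 18 h. Compounds, positive controls or DMSO were added for 3 h at 37 C. LiveBLAzer B/G substrate was then loaded for 2 h at room temperature.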

Experiment [16] is described as follows: cAMP Responsive Elements (CRE) small molecule antagonists, cell-based qHTS assay (AID 1963591; active = well fitted inhibition curve with a large enough effect in the signal ratio in the repeat runs, not every such curve was filed as active; the % refers to the signal ratio). The gist of the method:
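First, CRE-bla HEK293T cells settled 18 h at 37 C. Next, compound and 0.25 uM final NKH477 were applied for 3 h. Last, LiveBLAzer B/G substrate was loaded for 2 h at room temperature.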

The target of experiment [17] is Beta-2 adrenergic receptor (Homo sapiens) (UniProt P07550). The experiment is described as follows: Adrenergic beta2 receptor (ADRB2) small molecule antagonists, cell-based qHTS assay (AID 1963592). Also: series mostly up to about 92 µM; nearly all actives have a fitted effect of over 50% in size. The gist of the method: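 Assay format: CHO-ADRB2 cells, 18-20hr seeding at 37C/5% CO2, then compound plus 1nM isoproterenol agonist mix for 0.5hr RT. Homogeneous time-resolved fluorescence cAMP detection after 1hr, expressed as 665/615 nm ratio.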
Chain of Beta-2 adrenergic receptor (Homo sapiens) (P07550 whole entry, looked up): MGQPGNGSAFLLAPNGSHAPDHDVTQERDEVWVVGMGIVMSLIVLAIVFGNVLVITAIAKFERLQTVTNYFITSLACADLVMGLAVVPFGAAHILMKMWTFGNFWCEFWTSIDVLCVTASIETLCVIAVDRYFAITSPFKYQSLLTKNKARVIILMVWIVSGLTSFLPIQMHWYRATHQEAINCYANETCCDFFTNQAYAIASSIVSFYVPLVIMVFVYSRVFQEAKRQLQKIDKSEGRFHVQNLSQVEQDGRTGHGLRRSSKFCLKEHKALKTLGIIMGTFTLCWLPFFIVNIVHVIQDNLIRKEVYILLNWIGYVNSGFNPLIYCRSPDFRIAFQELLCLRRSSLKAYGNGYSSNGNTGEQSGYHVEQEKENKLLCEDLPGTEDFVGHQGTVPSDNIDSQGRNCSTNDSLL

For experiment [18] the target is unchanged. The experiment is described as follows: Adrenergic beta2 receptor (ADRB2) small molecule agonists, cell-based qHTS assay (AID 1963593).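 Also: CHO cells stably overexpressing human ADRB2.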 The procedure, abridged: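 CHO cells stably over-expressing ADRB2 were plated overnight at 37C, then dosed with compounds plus a stimulation mix containing 100uM IBMX and 25uM Ro-20-1724 for 0.5hr at room temperature. cAMP was measured by HTRF competition, 1hr.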

Experiment [19] deals with D(2) dopamine receptor (Homo sapiens) (UniProt P14416). Briefly: Dopamine D2 receptor (DRD2) small molecule agonists, cell-based qHTS assay (AID 1963594). Also: nearly all actives have a fitted effect of over 35% in size. The gist of the method:
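HEK293 cells stably expressing DRD2 were cultured 24 h at 37 C, then given Ro20-1724 (0.1 mM final) and compounds for 10 min at room temperature. NKH477 (200nM) was then added for 30 min. cAMP was read by HTRF.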

Experiment [20] has the same target. Briefly: Dopamine D2 receptor (DRD2) small molecule antagonists, cell-based qHTS assay (AID 1963595; active = well fitted inhibition curve with a large enough effect in the signal ratio in the repeat runs, with a control signal flat; the % refers to the signal ratio). The gist of the method: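 Antagonist mode in DRD2-HEK293 cells: after compound addition with 0.1 mM Ro20-1724, cells received quinpirole (12 nM) and NKH477 (200 nM) for 30 min at room temperature; HTRF cAMP read after 1 h detection.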

Inconclusive results are not listed. Where a structure was tested more than once in an assay, its records may differ in their call. Calls of active or inactive are those of the source. Unless noted, calls follow the shape of the full dose curve.

Chain of KiSS-1 receptor (Homo sapiens) (Q969F8 whole entry, looked up): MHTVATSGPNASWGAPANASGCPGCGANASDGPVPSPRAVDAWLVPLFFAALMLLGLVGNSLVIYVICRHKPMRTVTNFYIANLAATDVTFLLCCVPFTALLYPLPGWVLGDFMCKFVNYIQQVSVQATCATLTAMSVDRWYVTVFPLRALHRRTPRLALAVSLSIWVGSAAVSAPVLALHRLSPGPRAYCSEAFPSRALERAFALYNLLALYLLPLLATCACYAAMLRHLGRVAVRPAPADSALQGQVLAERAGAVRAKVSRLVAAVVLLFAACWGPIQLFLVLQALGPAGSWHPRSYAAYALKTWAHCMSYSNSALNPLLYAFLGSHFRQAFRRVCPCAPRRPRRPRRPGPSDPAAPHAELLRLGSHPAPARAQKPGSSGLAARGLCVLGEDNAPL
Chain of D(2) dopamine receptor (Homo sapiens) (P14416 whole entry, looked up): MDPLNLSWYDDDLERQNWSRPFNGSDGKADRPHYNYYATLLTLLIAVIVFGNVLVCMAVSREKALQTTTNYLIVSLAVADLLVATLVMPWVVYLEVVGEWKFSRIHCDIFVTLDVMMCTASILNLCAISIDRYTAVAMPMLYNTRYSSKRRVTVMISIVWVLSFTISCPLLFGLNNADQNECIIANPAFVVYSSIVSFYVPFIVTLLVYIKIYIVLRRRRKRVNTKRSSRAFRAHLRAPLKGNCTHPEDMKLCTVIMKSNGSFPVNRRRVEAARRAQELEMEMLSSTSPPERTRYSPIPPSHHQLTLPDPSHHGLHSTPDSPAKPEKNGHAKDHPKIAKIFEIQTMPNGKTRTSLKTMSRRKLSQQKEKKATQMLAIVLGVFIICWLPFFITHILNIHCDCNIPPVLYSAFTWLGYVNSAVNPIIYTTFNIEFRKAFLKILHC
Chain of 5-hydroxytryptamine receptor 2A (Homo sapiens) (P28223 whole entry, looked up): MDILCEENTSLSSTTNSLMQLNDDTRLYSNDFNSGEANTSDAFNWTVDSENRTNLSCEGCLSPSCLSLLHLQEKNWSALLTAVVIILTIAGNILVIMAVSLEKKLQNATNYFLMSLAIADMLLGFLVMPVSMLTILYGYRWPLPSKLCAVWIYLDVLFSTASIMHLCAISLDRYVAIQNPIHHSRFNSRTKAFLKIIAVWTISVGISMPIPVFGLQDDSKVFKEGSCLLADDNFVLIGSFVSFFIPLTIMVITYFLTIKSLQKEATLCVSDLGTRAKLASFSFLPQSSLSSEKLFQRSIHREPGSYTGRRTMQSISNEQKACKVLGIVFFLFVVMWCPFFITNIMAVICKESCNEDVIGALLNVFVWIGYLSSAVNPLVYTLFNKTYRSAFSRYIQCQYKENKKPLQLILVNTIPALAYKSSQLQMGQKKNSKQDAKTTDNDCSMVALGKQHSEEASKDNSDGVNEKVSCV
Chain of Muscarinic acetylcholine receptor M1 (Homo sapiens) (P11229 whole entry, looked up): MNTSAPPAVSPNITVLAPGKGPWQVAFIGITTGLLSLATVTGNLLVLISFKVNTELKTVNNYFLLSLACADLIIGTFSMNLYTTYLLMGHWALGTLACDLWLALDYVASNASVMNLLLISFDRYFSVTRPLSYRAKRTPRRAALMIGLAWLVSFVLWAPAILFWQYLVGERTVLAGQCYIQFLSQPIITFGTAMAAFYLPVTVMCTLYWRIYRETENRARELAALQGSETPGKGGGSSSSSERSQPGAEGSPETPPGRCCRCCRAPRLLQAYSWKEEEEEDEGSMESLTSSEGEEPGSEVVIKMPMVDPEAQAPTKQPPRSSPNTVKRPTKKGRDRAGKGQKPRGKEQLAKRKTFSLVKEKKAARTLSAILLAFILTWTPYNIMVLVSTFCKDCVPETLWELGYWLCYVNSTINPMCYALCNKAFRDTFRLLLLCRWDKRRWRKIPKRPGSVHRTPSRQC

In the case of `COCC(=O)O`, the Potency entry in [1], in [2], in [3], in experiment [4], in experiment [5] and in [6] was “inactive” throughout. In addition, the Potency entry in experiment [7], in experiment [8], in experiment [9], in experiment [10], in [11] and in [12] was “inactive” throughout. Also, the Potency entry in experiment [14], in experiment [15], in [16], in [17], in experiment [18] and in experiment [19] was “inactive” throughout. For the same compound, the Potency result in experiment [20] was “inactive”. Moreover, the Potency in experiment [13] was 8.63 µM (active) and inactive.

Consider `C=C(C)OC(C)=O`, for which the Potency entry in [1], in experiment [2], in experiment [3], in [4], in experiment [5] and in [6] was “inactive” each time. Moreover, the Potency result in [7], in experiment [8], in experiment [9], in experiment [10], in [11] and in experiment [12] was “inactive” each time. Further, the Potency result in experiment [13], in experiment [14], in [15], in [16], in experiment [17] and in [19] was “inactive” throughout. Also, in experiment [20], the Potency entry is “inactive”.

For `CC(=O)OCCOC(C)=O`, the Potency result in experiment [1], in experiment [2], in experiment [3], in experiment [4], in [6] and in experiment [7] was “inactive” each time. The Potency entry in experiment [8], in experiment [9], in experiment [10], in experiment [11], in [12] and in experiment [13] was “inactive” in each case. Also, the Potency result in experiment [14], in experiment [15], in experiment [17], in [18], in experiment [19] and in experiment [20] was “inactive” in each case.

For `CCC1(c2ccccc2)C(=O)NCNC1=O`, the Potency entry in [1], in [2], in experiment [3], in experiment [4], in [5] and in experiment [6] was “inactive” in each case. Further, the Potency entry in experiment [7], in experiment [8], in [9], in experiment [10], in experiment [15] and in [16] was “inactive” in each case. Besides, the Potency result in experiment [17], in experiment [19] and in experiment [20] was “inactive” in each case.

On to `Cc1c(N(C)CS(=O)(=O)O)c(=O)n(-c2ccccc2)n1C`, for which the Potency result in experiment [1], in experiment [2], in [3], in experiment [4], in [5] and in [6] was “inactive” throughout. The Potency result in experiment [7], in experiment [8], in [9], in experiment [10], in [15] and in [16] was “inactive” throughout. The Potency entry in experiment [17], in [19] and in experiment [20] was “inactive” each time.

As for `CCCCCCCCCCCCCCCO`, the Potency in experiment [1] was 54.9 µM (active) and inactive. The Potency entry in experiment [2], in [3], in experiment [4], in experiment [5], in experiment [6] and in [7] was “inactive” in each case. Further, the Potency result in experiment [8], in experiment [9], in [10], in experiment [11], in [12] and in [13] was “inactive” in each case. For the same compound, the Potency result in experiment [14], in experiment [15], in experiment [16], in experiment [17] and in experiment [20] was “inactive” each time.

With `CC/C(C)=N/O`, the Potency result in [1], in experiment [2], in [3], in [4], in experiment [5] and in experiment [6] was “inactive” throughout. In addition, the Potency entry in experiment [7], in [8], in experiment [9], in experiment [10], in experiment [11] and in experiment [12] was “inactive” throughout. Moreover, the Potency result in [13], in [14], in experiment [15], in experiment [16], in [18] and in experiment [19] was “inactive” each time. Also, in experiment [20], the Potency entry is “inactive”.

Consider `CCCCCCC=O`, for which the Potency result in experiment [1], in experiment [2], in experiment [3], in experiment [4], in experiment [5] and in experiment [6] was “inactive” each time. In addition, the Potency result in experiment [7], in experiment [9], in experiment [10], in experiment [11], in experiment [12] and in experiment [13] was “inactive” in each case. Besides, the Potency entry in [14], in [15], in [16], in [19] and in experiment [20] was “inactive” throughout.
